A selection: hits, their analogues and other compounds. The true share with any hit is near 1.4%.
IL-2 act = qHTS of IL-2 Activators; IL-2 activation reporter assay, cell-based qHTS; stimulated with anti-CD3/CD4/CD28 beads; in transgenic mouse T cells; activation, % (series mostly up to about 46 µM); 0.065% of 360,000 active; AID 652025, 2013; in the data active means activation above about 50%; inconclusive means mostly about 30% to 49%; further: 0% is about no effect
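Unstimulated transgenic mouse T cells preincubated 60 min with compound, then stimulated with anti-CD3/anti-CD4-coated beads plus anti-CD28 for 18 h at 37 degrees C. IL-2 response read as EGFP and DsRed fluorescence by plate cytometry.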
N370S GC = qHTS Assay for Inhibitors and Activators of N370S glucocerebrosidase as a Potential Chaperone Treatment of Gaucher Disease; N370S GC spleen homogenate, 4MU-glucoside fluorescence; AID 2101, 2009; 0.092% of 330,000 active; Potency, µM (top dose mostly 59.4 µM), without a hit: at the top dose activity change, negative = inhibition, most hits filed as inhibitors; Lysosomal acid glucosylceramidase (Homo sapiens), P04062;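 further: potency means the concentration at half of the fitted maximal effect; 0% = full enzyme activity and -100% = no enzyme basal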
BRCA1 expr up = qHTS Assay to Identify Small Molecule Activators of BRCA1 Expression | MCF7-BRCA1-FFLuc reporter, luminescence, 48 h; response scale: scaled: vehicle 0%, 10 µM genistein 100% | Potency, µM (series often up to 46.1 µM), for the others: top-dose activation, usual class: activators | 1.1% of 380,000 active; further: potency means the concentration at half of the fitted maximal effect; nearly all actives have a fitted effect of over 80% in size
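Quantitative HTS in MCF7 cells stably reporting BRCA1 expression via firefly luciferase. Compound treatment lasts 48 h at 37 °C in phenol-red free MEM. Activation is expressed relative to genistein at 10 microM and DMSO.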
Chronic BCR inh = qHTS Assay to Find Inhibitors of Chronic Active B-Cell Receptor Signaling; ABC-DLBCL IkBa-CBG/CBR reporter, luminescence ratio, 4 h; Potency, µM (top dose mostly 46.1 µM), without a hit: top-dose activity change, negative = inhibition, actives largely listed as inhibitors; 0.05% of 340,000 active; AID 493014, 2011; active means well fitted inhibition curve with a large enough effect in the signal ratio, with a control signal flat, not every such curve was filed as active; inconclusive means small, poorly fitted or top-dose-only effect, or effect the other way, or a change in a side signal; the % refers to the signal ratio;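 further: potency means the concentration at half of the fitted maximal effect; plate controls were basal doxycycline-induced cells for no effect and cells given 10 µM MG132 for full effect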
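TMD8 human ABC-DLBCL cells with doxycycline-inducible IκBα–green luciferase fusion and unfused red luciferase, in 0.5% FBS medium; compounds up to 46 uM, 4 h at 37C. Green/red luminescence ratio, filter-overlap corrected, fitted to concentration-response curves.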
Nrf2 ARE act = qHTS of Nrf2 Activators. Potency, µM (highest dose often 46.1 µM), for the others: at the top dose activation, usual class: activators. 0.31% of 410,000 active. AREc32 ARE-luciferase reporter (MCF7-derived line), luminescence, 24 h; further: potency means the concentration at half of the fitted maximal effect; % of control where 0% means no effect; nearly all actives have a fitted effect of over 65% in size
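Luciferase luminescence (Steady-Glo, 30 min at room temperature) served as the read-out of ARE activation in AREc32 cells treated with compounds for 24 hr at 37 deg C.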
Integrin act MD = qHTS for Activators of Integrin-Mediated Alleviation for Muscular Dystrophy; 0.064% of 350,000 active; Potency, µM (top dose mostly 38.3 µM), for inactives: at the highest dose activation, most hits filed as activators; alpha7betagal myoblasts, beta-gal FDG fluorescence, 48 h; AID 624291, 2012;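 further: potency means the concentration at half of the fitted maximal effect; 100% = response of the positive control SU9516; nearly all actives have a fitted effect of over 60% in size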
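alpha7betagal+/- myoblasts (passage 13, 250/well) treated 48 h at 37C with compounds at 1:260 dilution of DMSO stock. Lysed, then beta-galactosidase activity read as FDG fluorescence (ex 480/em 540) after 30 min, with pre-read for autofluorescence.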
* hit, by the source's call; ? = inconclusive; . = no result shown; [ ] = remark or other dose. Unless noted, the call rests on the fitted dose curve; in most records, active means well fitted curve in the direction sought with a large enough effect; inconclusive means small, poorly fitted or top-dose-only effect, or another doubt; inactive means no such curve, though single readings can be large; an effect the other way counts as inactive or inconclusive.

SMILES	IL-2 act	N370S GC	BRCA1 expr up	Chronic BCR inh	Nrf2 ARE act	Integrin act MD
Cn1cccc1/C=N/NC(=O)c1ccccn1	-4.6	1.2%	10µM*	?	0.0%	?
COCc1cc(C)nc2c1C(=O)NC(c1ccc(Br)cc1)N2Cc1ccccc1 (centres undefined)	.	.	1.8%	.	-0.3%	.
Cc1ccc(Cl)cc1N1CCN(S(=O)(=O)c2ccc3[nH]c(=O)c(=O)[nH]c3c2)CC1	0.8	8.91µM*	-30.9%	1.5%	0.0%	13.9%
CSc1ccccc1C(=O)Nc1ccc2c(c1)CCC2	0.3	2.5%	11.2µM*	-1.4%	4.0%	?
CCCCNC(=O)Cn1c(SCc2cccc(F)c2)nc2ccncc21	.	.	21.9%	.	.	.
Cc1cc(C(=O)Nc2ccccc2[N+](=O)[O-])cs1	-0.2	-3.9%	0.0%	-2.4%	11.2µM*	-22.2%
O=C(CCCO)N/N=C/c1ccccc1[N+](=O)[O-]	-0.5	5.8%	26.9%	-0.1%	16.2%	24.4%
CCCC(=O)N=C1SC2CS(=O)(=O)CC2N1c1ccc(-c2nc3ccc(C)cc3s2)cc1 (centres undefined)	2.0	8.9%	15.8µM*	16.5%	4.4%[9.22 µM]	16.6%
COc1ccc2cc(CCNC(=O)c3cc4ccccc4o3)c(=O)[nH]c2c1	-1.3	-5.3%	-13.9%	-0.2%	0.0%	-25.7%
COc1cc2c(cc1NC(=O)c1ccccc1C)n(C)c(=O)n2C	.	.	-30.0%	.	3.5%	.
O=C(Nc1ccc(N2CCN(C(=O)c3ccco3)CC2)cc1)c1cc(Br)ccc1Cl	-4.6	.	-59.9%	-9.6%	-0.1%	-32.8%
O=C(N/N=C/C=C/c1ccco1)c1ccccc1Cl	-3.3	0.8%	-1.1%	?	11.2µM*	-10.9%
Nc1ccc2nc3c(=O)n(C4CCCCC4)c(=O)[nH]c3nc2c1	1.7	-22.2%	7.08µM*	-7.7%	5.0%	-23.5%
CCCOc1ccc(C(=O)Nc2ccccc2[N+](=O)[O-])cc1	2.1	.	3.16µM*	.	10.6%	12.1%
O=c1c(/C=N/Nc2ccccc2)c(Sc2nnnn2-c2ccccc2)nc2ccccn12	90.2*	19.9%	76.0%	-4.5%	0.1%	-25.8%
CCCNC(=O)c1ccc(-n2c(-c3ccccc3)cc3c2CCCCC3)cc1	.	.	.	.	12.6µM*	.
COc1ccc2c(c1OC)C(=O)OC2Nc1nc(-c2ccc([N+](=O)[O-])cc2)cs1 (centres undefined)	-0.7	-5.5%	12.6µM*	14.2%	6.1%	-13.4%
O=C(N/N=C/c1c(F)cccc1Cl)c1cc(C2CC2)[nH]n1	0.1	7.2%	11.2µM*	?	4.5%	-6.0%
O=C(N/N=C/C1=C(N2CCOCC2)C(=C\c2ccccc2)/CC1)Nc1ccccc1	0.2	15.8%	-34.6%	2.5%	4.3%	13.7%
COc1ccccc1NC(=O)C(=O)/C=C(\O)c1ccccc1	-0.7	-4.2%	2.82µM*	?	27.6%	3.0%
CC(=O)c1cccc(NC(=O)c2ccc(OC3CSC3)cc2)c1	-0.4	-0.6%	28.2%	22.2%	-0.2%	10.5%
Cc1nn(CCOc2ccccc2)c(=O)n1-c1cccc(F)c1	-1.9	3.8%	58.5%	1.6%	0.8%	5.6%
Cc1ncnc(N)c1CCCNc1ccccc1	-0.5	.	-4.2%	.	-0.5%	-0.2%
O=C(c1cc2ccccc2oc1=O)N(c1ccccc1)C1C=CS(=O)(=O)C1 (centres undefined)	-1.5	2.7%	-5.3%	-11.3%	?	-39.9%
Cc1cc2[nH]c(=O)c(=O)[nH]c2cc1S(=O)(=O)NC1CCCCC1C (centres undefined)	-2.3	-19.1%	-6.8%	0.4%	-1.0%	-14.9%
Cc1ccc(-c2nc3ncccn3c2N)cc1	0.1	.	.	.	.	.
c1ccn2cc(CSC3=NCCS3)nc2c1	1.0	3.6%	6.31µM*	-0.4%	-0.6%	12.9%
CCN1CCN(c2cc3c(nn2)Oc2ccccc2N3C)CC1	0.2	15.8%	?	7.9%	1.7%	-11.0%

Source: PubChem
